Read-out in assay [1]: C-C motif chemokine 2 (Homo sapiens) (UniProt P13500)
Description: BSK_KF3CT_MCP1: BioMAP Diversity Plus: KF3CT Assay for Monocyte Chemoattractant Protein 1 (MCP1/CCL2) Biomarker Activity (AID 2283073). The note with it: primary human keratinocytes with fibroblasts; actives raise or lower the signal. In outline: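 Human keratinocyte plus foreskin fibroblast primary co-culture exposed to chemical for 24 h. MCP-1 levels measured by ELISA. Bidirectional curve fitting relative to DMSO negative control as baseline.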

Read-out in assay [2]: Matrix Metallopeptidase 9 (MMP9), MMP9 (gene 4318)
Description: BSK_KF3CT_MMP9: BioMAP Diversity Plus: KF3CT Assay for Matrix Metallopeptidase 9 (MMP9) Biomarker Activity (AID 2283074).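 For AC50: MMP9 protein level quantified by ELISA in the co-culture.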 The conditions noted are these: primary human keratinocytes with fibroblasts; actives raise or lower the signal. In outline: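 MMP-9 quantified by ELISA after 24 h chemical treatment of primary human skin keratinocyte/fibroblast co-cultures; gain or loss fitted against DMSO, with parallel SRB staining (0.1% SRB, 560 nm) for overt cytotoxicity.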

Read-out in assay [3]: urokinase plasminogen activator (uPA), PLAU (gene 5328)
Description: BSK_KF3CT_uPA: BioMAP Diversity Plus: KF3CT Assay for urokinase plasminogen activator (uPA) Biomarker Activity (AID 2283075). The note with it: primary human keratinocytes with fibroblasts; actives raise or lower the signal. Summed up: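 ELISA read-out of uPA 24 h after dosing human skin keratinocytes co-cultured with foreskin fibroblasts. Signal change fitted both ways relative to DMSO; sulforhodamine B on parallel cultures marks overt cytotoxicity.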

Read-out in assay [4]: CD40, CD40 (gene 958)
Description: BSK_LPS_CD40: BioMAP Diversity Plus: LPS Assay for CD40 Biomarker Activity (AID 2283076). The conditions noted are these: primary human HUVEC with PBMC; actives raise or lower the signal. In outline: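 Primary human umbilical vein endothelial cells co-cultured with peripheral blood mononuclear cells, LPS-stimulated, were dosed with chemical and read 24 h later. CD40 levels were measured by ELISA and fitted bidirectionally against DMSO as negative control and baseline.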

Read-out in assay [5]: E-selectin (Homo sapiens) (UniProt P16581)
Description: BSK_LPS_Eselectin: BioMAP Diversity Plus: LPS Assay for Eselectin Biomarker Activity (AID 2283077). The note with it: primary human HUVEC with PBMC; actives raise or lower the signal. Summed up:
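Human umbilical vein endothelial cells co-cultured with peripheral blood mononuclear cells under LPS stimulation; E-selectin measured by ELISA 24 h after chemical dosing. Activity fitted bidirectionally against DMSO as negative control and baseline.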

Read-out in assay [6]: Interleukin-8 (IL8), CXCL8 (gene 3576)
Description: BSK_LPS_IL8: BioMAP Diversity Plus: LPS Assay for Interleukin-8 (IL8) Biomarker Activity (AID 2283078). The conditions noted are these: primary human HUVEC with PBMC; actives raise or lower the signal. Summed up:
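Human umbilical vein endothelial cells co-cultured with PBMC were stimulated with LPS; IL-8 levels were measured by ELISA 24 h after chemical dosing. Activity was fitted bidirectionally against DMSO as negative control and baseline.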

Read-out in assay [7]: Interleukin-1 alpha (IL1a), IL1A (gene 3552)
Description: BSK_LPS_IL1a: BioMAP Diversity Plus: LPS Assay for Interleukin-1 alpha (IL1a) Biomarker Activity (AID 2283080). The note with it: primary human HUVEC with PBMC; actives raise or lower the signal. Summed up:
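Human umbilical vein endothelial cells co-cultured with peripheral blood mononuclear cells were LPS-stimulated and exposed to test chemicals for 24 h. IL-1 alpha was quantified by ELISA, with bidirectional curve fitting against DMSO as the negative control and baseline.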

Read-out in assay [8]: Monocyte Chemoattractant Protein-1 (MCP1), CCL2 (gene 6347)
Description: BSK_LPS_MCP1: BioMAP Diversity Plus: LPS Assay for Monocyte Chemoattractant Protein-1 (MCP1) Biomarker Activity (AID 2283081).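 For AC50: secreted MCP-1 protein quantified by ELISA in culture supernatant.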 The conditions noted are these: primary human HUVEC with PBMC; actives raise or lower the signal. In outline: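 HUVEC plus PBMC co-culture (human primary cells, LPS system) exposed to test chemical for 24 h; MCP-1 measured by ELISA. Bidirectional curve fitting against DMSO baseline; parallel SRB total-protein staining flags overt cytotoxicity.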

Assay [9] can be described thus: BSK_LPS_PGE2: BioMAP Diversity Plus: LPS Assay for Prostaglandin E2 (PGE2) Biomarker Activity (AID 2283082).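 For AC50: secreted prostaglandin E2 measured by ELISA in LPS-stimulated co-culture.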 The conditions noted are these: primary human HUVEC with PBMC; actives raise or lower the signal. In outline: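 ELISA read-out of PGE2 from human umbilical vein endothelial cells co-cultured with peripheral blood mononuclear cells under LPS, 24 h post-dose. Gain or loss of signal scored relative to DMSO baseline.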

Read-out in assay [10]: Macrophage colony-stimulating factor (MCSF), CSF1 (gene 1435)
Description: BSK_LPS_MCSF: BioMAP Diversity Plus: LPS Assay for Macrophage colony-stimulating factor (MCSF) Biomarker Activity (AID 2283083). The conditions noted are these: primary human HUVEC with PBMC; actives raise or lower the signal. In outline: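 Human umbilical vein endothelial cells co-cultured with peripheral blood mononuclear cells were exposed to compound for 24 h. M-CSF levels were measured by ELISA, and bidirectional curve fitting used DMSO as the negative control and baseline.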

Read-out in assay [11]: Tissue Factor, F3 (gene 2152)
Description: BSK_LPS_TissueFactor: BioMAP Diversity Plus: LPS Assay for Tissue Factor Biomarker Activity (AID 2283084). The conditions noted are these: primary human HUVEC with PBMC; actives raise or lower the signal. Summed up: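 Human umbilical vein endothelial cells co-cultured with peripheral blood mononuclear cells were dosed and stimulated with LPS. Cell-surface CD142 was quantified by ELISA at 24 h. Activity was fitted bidirectionally against DMSO baseline.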

Read-out in assay [12]: Tumor necrosis factor (Homo sapiens) (UniProt P01375)
Description: BSK_LPS_TNFa: BioMAP Diversity Plus: LPS Assay for Tumour Necrosis Factor alpha (TNFa) Biomarker Activity (AID 2283085).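 For AC50: TNFa protein level quantified by ELISA in the co-culture.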 The conditions noted are these: primary human HUVEC with PBMC; actives raise or lower the signal. In outline: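 HUVEC/PBMC co-culture, LPS-stimulated; 24 h post-dose; TNFa by ELISA; gain or loss of signal fitted bidirectionally vs DMSO baseline.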

Read-out in assay [13]: Vascular cell adhesion molecule 1 (VCAM1), VCAM1 (gene 7412)
Description: BSK_LPS_VCAM1: BioMAP Diversity Plus: LPS Assay for Vascular cell adhesion molecule 1 (VCAM1) Biomarker Activity (AID 2283086). The note with it: primary human HUVEC with PBMC; actives raise or lower the signal. In outline:
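ELISA read-out of VCAM-1 at 24 h post-dosing in an LPS-driven HUVEC/PBMC primary human co-culture; gain or loss of signal fitted bidirectionally against DMSO baseline. Cytotoxicity tracked in parallel cultures by SRB total-protein staining.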

Read-out in assay [14]: CD38, CD38 (gene 952)
Description: BSK_SAg_CD38: BioMAP Diversity Plus: SAg Assay for CD38 Biomarker Activity (AID 2283087). The note with it: primary human HUVEC with PBMC; actives raise or lower the signal. Summed up: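 Measures CD38 on a human endothelial/PBMC co-culture driven by SEB and TSST-1, 24 h after compound exposure, using ELISA with fluorescence detection; DMSO defines baseline for bidirectional curve fitting.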

Read-out in assay [15]: CD40, CD40 (gene 958)
Description: BSK_SAg_CD40: BioMAP Diversity Plus: SAg Assay for CD40 Biomarker Activity (AID 2283088). The note with it: primary human HUVEC with PBMC; actives raise or lower the signal. Summed up:
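Human umbilical vein endothelial cells co-cultured with PBMC; CD40 levels measured by ELISA with fluorescence read-out 24 h after chemical dosing. Gain or loss of signal fitted bidirectionally against DMSO baseline.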

Read-out in assay [16]: CD69, CD69 (gene 969)
Description: BSK_SAg_CD69: BioMAP Diversity Plus: SAg Assay for CD69 Biomarker Activity (AID 2283089).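 For AC50: cell surface CD69 protein quantified by ELISA with fluorescence detection.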 The conditions noted are these: primary human HUVEC with PBMC; actives raise or lower the signal. Summed up:
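Primary human vascular co-culture (umbilical vein endothelium with peripheral blood mononuclear cells) exposed to test chemical for 24 h. CD69 levels quantified by fluorescence ELISA; DMSO served as negative control for bidirectional fitting.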

Read-out in assay [17]: Monocyte Chemoattractant Protein-1 (MCP1), CCL2 (gene 6347)
Description: BSK_SAg_MCP1: BioMAP Diversity Plus: SAg Assay for Monocyte Chemoattractant Protein-1 (MCP1) Biomarker Activity (AID 2283090). The note with it: primary human HUVEC with PBMC; actives raise or lower the signal. In outline: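 Values derive from bidirectional fitting of ELISA-measured MCP1 against DMSO controls. Readings were taken 24 h after dosing human vascular endothelial cells co-cultured with peripheral blood mononuclear cells under superantigen stimulation.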

Read-out in assay [18]: E-selectin (Homo sapiens) (UniProt P16581)
Description: BSK_SAg_Eselectin: BioMAP Diversity Plus: SAg Assay for Eselectin Biomarker Activity (AID 2283091). The conditions noted are these: primary human HUVEC with PBMC; actives raise or lower the signal. Summed up:
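HUVEC co-cultured with PBMC, compound dosed then read at 24 h; E-selectin measured by ELISA. Activity fitted bidirectionally against DMSO as negative control and baseline.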

Read-out in assay [19]: Monokine induced gamma interferon (MIG), CXCL9 (gene 4283)
Description: BSK_SAg_MIG: BioMAP Diversity Plus: SAg Assay for Monokine induced gamma interferon (MIG) Biomarker Activity (AID 2283092). The conditions noted are these: primary human HUVEC with PBMC; actives raise or lower the signal. In outline: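 Endothelial cells and PBMC were co-cultured, exposed to test chemicals, and sampled 24 h later. MIG was measured by ELISA, and responses were fitted in both directions relative to DMSO.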

The source made the active and inactive calls. Rule for the calls: active = hit-call score of the fitted dose curve at least 0.9, where 1 is the maximum; inactive = score below 0.9.

Sequence of E-selectin (Homo sapiens) (P16581 whole entry, looked up): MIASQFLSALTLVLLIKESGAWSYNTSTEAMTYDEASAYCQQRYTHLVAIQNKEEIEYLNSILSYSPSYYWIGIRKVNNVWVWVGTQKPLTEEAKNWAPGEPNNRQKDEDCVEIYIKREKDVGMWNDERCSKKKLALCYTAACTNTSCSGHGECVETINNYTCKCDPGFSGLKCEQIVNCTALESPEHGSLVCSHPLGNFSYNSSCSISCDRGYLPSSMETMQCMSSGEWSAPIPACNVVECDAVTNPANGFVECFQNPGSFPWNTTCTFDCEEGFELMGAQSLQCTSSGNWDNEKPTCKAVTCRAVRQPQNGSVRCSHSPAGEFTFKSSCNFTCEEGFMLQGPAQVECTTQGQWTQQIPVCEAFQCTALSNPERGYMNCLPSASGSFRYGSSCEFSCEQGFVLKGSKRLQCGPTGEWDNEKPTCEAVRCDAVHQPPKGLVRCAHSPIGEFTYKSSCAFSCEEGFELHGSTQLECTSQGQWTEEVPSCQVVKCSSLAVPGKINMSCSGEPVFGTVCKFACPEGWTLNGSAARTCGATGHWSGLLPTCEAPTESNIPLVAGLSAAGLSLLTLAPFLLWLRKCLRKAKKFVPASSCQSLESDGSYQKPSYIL
Sequence of Tumor necrosis factor (Homo sapiens) (P01375 whole entry, looked up): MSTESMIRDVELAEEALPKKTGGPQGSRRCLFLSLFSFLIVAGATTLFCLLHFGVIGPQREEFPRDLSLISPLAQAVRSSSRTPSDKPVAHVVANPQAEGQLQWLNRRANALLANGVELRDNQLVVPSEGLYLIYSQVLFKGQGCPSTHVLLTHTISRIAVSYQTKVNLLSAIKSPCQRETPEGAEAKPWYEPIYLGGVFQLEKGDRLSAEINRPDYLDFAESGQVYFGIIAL

`COc1ccc([N+](=O)[O-])cc1N`: the outcome in [1], in [2], in [3], in [4], in assay [5] and in assay [6] was inactive. Further, the result in assay [7], in assay [8], in assay [9], in assay [10], in [11] and in assay [12] was inactive. Besides, the outcome in [13], in assay [14], in assay [15], in assay [16], in assay [17] and in assay [18] was inactive. For the same molecule, the outcome in assay [19] was inactive.
For `CCCCCCCCC(=O)O`, the outcome in [1], in assay [2], in assay [3], in [4], in [5] and in assay [6] was inactive. Moreover, the outcome in assay [7], in assay [8], in assay [9], in [10], in assay [11] and in [13] was inactive. In addition, the outcome in assay [14], in assay [15], in assay [17], in assay [18] and in [19] was inactive.
Usually AC50 stands for the concentration giving half of the maximal activity seen. Regarding `Cc1oc(-c2ccccc2)nc1CCOc1ccc(C[C@H](Nc2ccccc2C(=O)c2ccccc2)C(=O)O)cc1`, the AC50 in [1] is 5.22 µM (active); in assay [2], 6.66 µM (active); in [3], 7.7 µM (active); in assay [4], 30.2 µM (active); in assay [5], 30.8 µM (active); in assay [6], 29.1 µM (active). In addition, the AC50 was 20 µM (active) in assay [7]; 16.1 µM (active) in [8]; 8.83 µM (active) in assay [9]; 30.6 µM (active) in assay [10]; 31.6 µM (active) in assay [11]; 30.4 µM (active) in [12]. In addition, the AC50 is 33.1 µM (active) in assay [13]; 28.6 µM (active) in [14]; 30 µM (active) in assay [15]; 14.4 µM (active) in [16]; 24.1 µM (active) in [17]; 31.5 µM (active) in [18]. Moreover, in assay [19], the AC50 was 38.9 µM (active).
